Screening data: PubChem BioAssay, several laboratories
M1 ag = activates the M1 muscarinic receptor; CHO-M1 cells, Fluo-4 calcium fluorescence, agonist mode; active compounds read high; B-score at 10 µM; 64,000 tested, 3% active; AID 626;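 active = fluorescence rise, raw or as B-score row- and column-corrected plate score, outside the 99.7% band of its plate's samples, either direction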
Cav3 T inh = human Cav3.2 channel inhibition, primary screen. O95180. Cav3.2-expressing cells, Fluo-4 calcium fluorescence FDSS; active compounds read low. B-score at 10 µM. 100,000 tested, 4% active. AID 449739;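 active = single-dose well whose peak fluorescence ratio is a statistical outlier from its plate by either plate-standardised score or position-corrected B-score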
M1 antag = blocks the rat M1 muscarinic receptor response to acetylcholine. P08482. CHO-M1 cells, Fluo-4 calcium, ACh EC80 antagonist mode; active compounds read low. B-score at 10 µM. 64,000 tested, 3.4% active;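 active = calcium fluorescence response, raw or row-and-column corrected B-score, differing from the plate sample mean either way at a set confidence level, mostly lower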
Pyk2 oligo antag = blocks oligomerization of human Pyk2 in cells | z-score (the deposit names both 25 µM and 10 µM) | 99,000 tested, 0.83% active | Q293 cells, Pyk2 FERM NanoBiT luminescence; active compounds read low | Q14289;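 active = Z-score of -3 or lower, scaled per plate to the spread of control and sample wells; inactive = z-score above -3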;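 note: negative z-score means lost luminescence so less FERM oligomerization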
Target sequence (Q14289 whole entry, looked up): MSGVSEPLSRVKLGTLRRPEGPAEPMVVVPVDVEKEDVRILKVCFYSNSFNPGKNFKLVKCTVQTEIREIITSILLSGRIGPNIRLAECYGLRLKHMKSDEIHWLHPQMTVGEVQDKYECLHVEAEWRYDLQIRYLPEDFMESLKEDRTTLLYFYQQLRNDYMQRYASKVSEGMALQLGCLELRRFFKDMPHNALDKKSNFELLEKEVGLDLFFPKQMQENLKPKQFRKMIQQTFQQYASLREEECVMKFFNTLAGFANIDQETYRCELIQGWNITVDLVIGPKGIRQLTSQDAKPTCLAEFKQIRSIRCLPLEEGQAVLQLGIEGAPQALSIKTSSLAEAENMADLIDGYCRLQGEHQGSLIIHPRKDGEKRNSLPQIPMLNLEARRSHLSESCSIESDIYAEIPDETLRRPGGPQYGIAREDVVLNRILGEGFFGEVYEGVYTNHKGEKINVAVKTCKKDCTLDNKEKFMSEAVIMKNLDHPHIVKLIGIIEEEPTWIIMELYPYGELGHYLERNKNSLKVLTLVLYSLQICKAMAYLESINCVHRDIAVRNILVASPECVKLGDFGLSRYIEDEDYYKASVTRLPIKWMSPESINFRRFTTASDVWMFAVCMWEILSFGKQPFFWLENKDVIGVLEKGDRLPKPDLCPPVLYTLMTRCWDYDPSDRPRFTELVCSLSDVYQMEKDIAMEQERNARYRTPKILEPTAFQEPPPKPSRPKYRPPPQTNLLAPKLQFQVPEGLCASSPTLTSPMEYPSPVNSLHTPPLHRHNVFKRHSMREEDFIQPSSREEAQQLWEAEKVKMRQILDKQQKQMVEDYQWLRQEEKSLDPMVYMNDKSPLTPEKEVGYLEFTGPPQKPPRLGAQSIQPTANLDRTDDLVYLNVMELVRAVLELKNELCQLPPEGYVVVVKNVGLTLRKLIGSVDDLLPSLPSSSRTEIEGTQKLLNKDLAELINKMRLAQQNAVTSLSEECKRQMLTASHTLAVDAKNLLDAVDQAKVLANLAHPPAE
Of the large screens only hits and unclear results are named; the others gave an inactive call. Hits are enriched below; roughly 7.1% of the tested compounds scored in any of these assays.

CCOC(=O)c1c(NC(=O)C(C)N2CCN(C(=O)c3ccco3)CC2)sc2c1CCCC2 (centres undefined)	none (no result: M1 ag, Cav3 T inh, M1 antag)
COc1ccc(-c2oc(NC(=O)c3ccc(C)cc3)c(C#N)c2-c2ccc(OC)cc2)cc1	Cav3 T inh -3.6 (no result: M1 ag, M1 antag)
Cc1ccc(C(=O)c2coc3ccc(O)c(Cl)c23)cc1	Cav3 T inh -5.2 (no result: M1 ag, M1 antag)
C=CCc1cccc(C2Nc3ccccc3C(=O)N2O)c1O (centres undefined)	Cav3 T inh -9.8
CCCCn1c(SCC(=O)Nc2sc3c(c2C(N)=O)CCC3)nnc1-c1ccccc1	none (no result: M1 ag, M1 antag)
Cc1ccc(N2C(=O)[C@@H]3[C@H](C2=O)C2CCCN2[C@@H]3C(=O)c2ccccc2)cc1 (some centres undefined)	none
C=CCOCCN1C(=O)C2C(c3ccccc3)C=CC(c3ccccc3)C2C1=O (centres undefined)	Cav3 T inh -3.28 (no result: M1 ag, M1 antag)
CCOc1ccc(Cl)cc1S(=O)(=O)N1CCN(c2ccc(F)cc2)CC1	Cav3 T inh -3.7
CN1/C(=C\C(=O)CN2C(=O)NC3(CCCCCC3)C2=O)C(C)(C)c2ccccc21	Cav3 T inh -4.2
CC(=O)C1=C(O)C(=O)N(c2nccs2)C1c1ccc(Br)cc1 (centres undefined)	none (no result: M1 ag, M1 antag)
CCN(CC)S(=O)(=O)c1ccc2oc(C(=O)Nc3ccc(OC)cc3OC)c(C)c2c1	none
C/C(=N\NC(=O)c1ccc(Cl)c(S(=O)(=O)Nc2ccccc2Cl)c1)c1ccncc1	none (no result: M1 ag, Cav3 T inh, M1 antag)
CN1[C@@H](CC(=O)c2ccccc2)CCC[C@H]1C[C@H](O)c1ccccc1	M1 ag 34, M1 antag -8.4 (no result: Cav3 T inh, Pyk2 oligo antag)
CCn1nc([N+](=O)[O-])c(C(C#N)c2nc3cc(C(F)(F)F)ccc3s2)c(Cl)c1=O (centres undefined)	Cav3 T inh -5.16, Pyk2 oligo antag -3.27 (no result: M1 ag, M1 antag)
Cc1c(Cl)cccc1NC(=O)c1ccc(OCC(=O)NCc2ccccc2)cc1	none (no result: M1 ag, Cav3 T inh, M1 antag)
COC(=O)c1ccccc1NC(=O)CSc1nccn1C	none
CCN(c1cccc(C)c1)S(=O)(=O)c1ccc2c3c(cccc13)C(=O)N2	Pyk2 oligo antag -3.1 (no result: M1 ag, M1 antag)
CC(=O)C1=C(C)NC(SCC(=O)c2cc(Cl)ccc2Cl)=C(C#N)C1c1ccco1 (centres undefined)	Cav3 T inh -3.7 (no result: M1 ag, M1 antag)
CC(C)(C)n1nnnc1CN1CCSCC1	none (no result: M1 ag, M1 antag)
COc1cccc(OCCNc2cc(N3CCCCC3)ccc2[N+](=O)[O-])c1	Cav3 T inh -4.09 (no result: M1 ag, M1 antag)
COc1ccc(C(=O)NCCn2cc(SCC(=O)N3CCOCC3)c3ccccc32)cc1	none
CCn1c(Cc2ccc(OC)cc2)nnc1SCC(=O)Nc1nc2ccccc2s1	none
CCOC(=O)N1CCN(S(=O)(=O)c2cc(Cl)ccc2Cl)CC1	M1 antag 0.95
CCOC(=O)C1CCN(CC(=O)Nc2c(C(=O)OC)[nH]c3ccc(Cl)cc23)CC1	none
COc1ccc(C(=O)CN2C(=O)C(C)(C)Oc3ccc(C(=O)N4CCCCCC4)cc32)cc1	none
Cc1ccc(NC(=O)c2ccccc2N(C)S(C)(=O)=O)cc1C	none (no result: M1 ag, M1 antag)
Cc1cc(C)c2c(n1)nn1c(NCCCn3ccnc3)cc(C)nc21	M1 antag -3.3 (no result: Cav3 T inh, Pyk2 oligo antag)
CC(=O)Oc1ccc2ccccc2c1C(NC(=O)Cc1ccccc1)c1ccc(Cl)cc1 (centres undefined)	Cav3 T inh -9.8, Pyk2 oligo antag -4.03 (no result: M1 ag, M1 antag)
COc1cc(COCC(O)CN2CCOCC2)cc(OC)c1OC (centres undefined)	none (no result: Cav3 T inh)
CCOC(=O)C1=C(c2cccc(Oc3ccccc3)c2)NC(=S)NC1C (centres undefined)	Cav3 T inh -8.3 (no result: M1 ag, M1 antag)
CCN(CC)C(=O)c1sc2nc(-c3cccs3)cc(-c3cccs3)c2c1N	M1 ag 15 (no result: Cav3 T inh, Pyk2 oligo antag)
Cc1ccc(NC(NC(=O)c2cccs2)C(Cl)(Cl)Cl)cc1 (centres undefined)	none (no result: M1 ag, M1 antag)
CC(C(=O)Oc1ccc2c(c1)OCO2)N1C(=O)c2ccccc2C1=O (centres undefined)	Cav3 T inh -3.63 (no result: Pyk2 oligo antag)
CCn1c(SCC(=O)N2CCN(S(=O)(=O)c3ccccc3)CC2)nnc1-c1cccs1	none
CCOC(=O)C1CCCN(CC(=O)Nc2c(C(=O)OC)[nH]c3ccc(Br)cc23)C1 (centres undefined)	Cav3 T inh -4.27
C=CCOCC(O)CS(=O)(=O)Cc1ccc(Cl)cc1 (centres undefined)	none (no result: M1 ag, M1 antag)
CC(=O)C1=C(O)C(=O)N(c2cc(C(C)(C)C)on2)C1c1ccc(Br)cc1 (centres undefined)	Cav3 T inh -5.92
O=S1(=O)CCC(N=Cc2cc(Br)ccc2O)C1 (centres undefined)	Cav3 T inh -12
O=C(Cc1cccs1)N(Cc1cccs1)C1(C(=O)NC2CCCC2)CCCCC1	Cav3 T inh -8.37, Pyk2 oligo antag -3.43 (no result: M1 ag, M1 antag)
CC1=C(OC(=O)c2ccccc2)C(C)(C)C(c2ccccc2)OC1=O (centres undefined)	none (no result: M1 ag, M1 antag)
CCn1c(=O)cc(SCC(=O)NCCCN2CCN(c3ccccc3F)CC2)c2ccccc21	Cav3 T inh -3.39
Cc1noc(C)c1COc1ccc(C(=O)OCc2nnc(-c3ccc(Cl)cc3)o2)cc1	Cav3 T inh -6.3
COc1ccc(-c2nsc3c(SCC(=O)Nc4cc(C)ccc4C)ncnc23)cc1	none (no result: M1 ag, M1 antag, Pyk2 oligo antag)
CC1CCN(C(c2cccs2)c2nnnn2Cc2ccccc2)CC1 (centres undefined)	none (no result: M1 ag, M1 antag)
N#CC1=C(N)C(C#N)(C#N)[C@H](c2ccoc2)[C@H]2CN(Cc3ccccc3)CC=C12	M1 ag 26 (no result: Cav3 T inh)
O=S(=O)(c1cc(F)cc(F)c1)N1CCN(c2ncccn2)CC1	none
